From PubChem BioAssay
MITF TRPM1 inh: MITF TRPM1 promoter inhibition in SK-MEL-5 cells. inhibition, % at 12.5 µM. actives 0.83% (n = 330,000). SK-MEL-5 TRPM1 promoter luciferase, 24 h. AID 488899;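 active = mean inhibition across replicates of 60% or more, whatever share of single replicates reaches that level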
LGR2 antag: Drosophila LGR2 receptor signaling inhibition; HEK293 LGR2, CRE-luciferase, bursicon-stimulated, 4 h; actives 0.35% (n = 380,000); inhibition, % at 9.99 µM;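 active = drop in luminescence signal, shown as inhibition above about 50% in the replicate tests, limit read from the data, passing the limit was not always enough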;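 note: agonist challenge used bursicon conditioned medium at about half maximal strength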
EBV LMP1 NFkB: reduces LMP1-driven NF-kappaB luciferase signal; LMP1-induced NF-kappaB luciferase reporter cells, luminescence; inhibition, % at 12.5 µM; actives 0.69% (n = 350,000); AID 504558; in the data active = inhibition above about 41%;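 note: 0% = neutral control wells and 100% = reference inhibitor control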
EWS-Fli inh: inhibitors of EWS/Fli oncoprotein transcriptional activity; AID 651661; A673 NR0B1-luciferase reporter, viability-normalised; inhibition, % at 12.6 µM; actives 0.67% (n = 350,000);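 active = mean inhibition of at least 50% after viability correction, with every replicate also passing that limit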;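 note: firefly luciferase signal divided by Alamar Blue viability fluorescence both relative to DMSO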
PAX8 reporter: inhibitors of PAX8 transcriptional activity in RMG-I cells | RMG-I TPO-luciferase reporter, SteadyGlo, 24 h | inhibition, % at 12.6 µM | actives 1.2% (n = 360,000);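 active = mean replicate inhibition at least 60% with every replicate also reaching 60%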;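 note: luciferase light reporting Pax8 driven TPO promoter activity; plate controls were median of neutral control wells for no effect and mitoxantrone controls for full effect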
PGC1a acetyl inh: lowers PGC1a acetylation signal in U2OS cells; AlphaScreen anti-acetyl-lysine; with virally co-expressed GCN5 acetyltransferase; inhibition, % at 15.6 µM; actives 0.17% (n = 350,000); AID 651687;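 active = every replicate shows inhibition of at least 40%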;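 note: 0% = neutral control wells and 100% = positive control wells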
* = called active by the depositor; ? = inconclusive; nt = no result shown; ! = not active in a repeat. Sampled rows, rich in hits. Any-hit rate of the full collection: about 2.2%.

SMILES	MITF TRPM1 inh	LGR2 antag	EBV LMP1 NFkB	EWS-Fli inh	PAX8 reporter	PGC1a acetyl inh
Cc1cc(C(=O)Nc2cccc3c2O[C@@H](CN(C)S(C)(=O)=O)[C@@H](C)CN([C@H](C)CO)C3=O)n(C)n1	nt	4	nt	2	nt	nt
S=C1SCN(Cc2cccnc2)CN1Cc1cccnc1	32	19	20	29	93*	-1
COc1ccc2nc3cc(Cl)ccc3c(Nc3cc(C(C)C)c(O)cc3C)c2c1	10	10	19	4	-7	nt
COCCNC(=O)C1CCC(CNS(=O)(=O)c2ccccc2)CC1 (centres undefined)	nt	1	56*	10	21	nt
C[C@@H]1CN([C@@H](C)CO)C(=O)c2cc(C#CCN(C)C)cnc2O[C@@H]1CN(C)Cc1ccncc1	nt	3	nt	-12	nt	6
C[C@@H]1CN([C@H](C)CO)C(=O)c2cc(/C=C/c3ccccc3)cnc2O[C@@H]1CN(C)C(=O)C1CC1	nt	-9	nt	-14	74*	4
CC(C)NC(=O)Nc1ccc2c(c1)C(=O)N([C@@H](C)CO)C[C@@H](C)[C@@H](CN(C)Cc1ccc(C(=O)O)cc1)OCCCC[C@@H](C)O2	nt	1	nt	4	-1	-7
Cc1noc(C)c1S(=O)(=O)Nc1ccc2c(c1)CC(=O)N([C@H](C)CO)C[C@@H](C)[C@H](CN(C)C(=O)Nc1ccc3c(c1)OCO3)O2	nt	-8	nt	-4	7	5
COc1ccc(NC(=O)Nc2cccc3c2O[C@H](CN(C)C)[C@@H](C)CN([C@@H](C)CO)C3=O)cc1	nt	-22	nt	-17	-45	3
CC(C)c1nnc(NC(=O)c2ccc3c(c2)OCO3)s1	-2	74*	30	?	28	6
Cc1noc(C)c1S(=O)(=O)Nc1ccc2c(c1)C(=O)N([C@@H](C)CO)C[C@H](C)[C@@H](CN(C)C(=O)NC(C)C)O2	nt	-8	nt	-1	nt	2
COc1ccc(NC(=O)N2CC(=O)N3[C@H](C2)[C@H](c2ccc(/C=C/c4ccccc4)cc2)[C@@H]3CO)cc1	nt	1	nt	-3	105*	-1
CC(NC(=O)Nc1nnc(C(F)(F)F)s1)(C(F)(F)F)C(F)(F)F	26	nt	44*	nt	nt	5
Cc1cc(C=C2C(=O)c3ccccc3C2=O)c(C)n1-c1ccc(C(=O)O)cc1	1	-42	0	4	-7	-4
N#Cc1ccc(-c2ccc3c(c2)[C@H]2[C@H](CCN2C(=O)C2CCCC2)[C@H](CO)N3)cc1	nt	nt	nt	-8	nt	nt
COc1ccc(S(=O)(=O)N2CCCC2CNC(=O)C(=O)Nc2ccc(C)cc2)cc1 (centres undefined)	-2	10	-1	3	7	nt
CCC(=O)N1[C@@H](CO)[C@@H](c2ccc(-c3ccc(C#N)cc3)cc2)C12CN(C(C)=O)C2	nt	-5	nt	2	0	2
O=C(NC(=S)NCc1ccc(F)cc1)c1ccccc1	-14	-5	2	nt	nt	nt
COCC#Cc1ccc2c(c1)O[C@H](CN(C)Cc1cccnc1)[C@H](C)CN([C@@H](C)CO)S2(=O)=O	nt	13	nt	37	8	0
CCOc1ccc(CN2C(=O)c3ccccc3C2=O)cc1C(=O)NC1CC(C)(C)NC(C)(C)C1	14	-3	71*	-6	3	-1
CC1=NOC(=O)/C1=C\c1ccc(-c2cccc(Cl)c2)o1	76*	nt	-6	nt	nt	8
Cc1cc(C)cc(C(=O)NCCC(=O)NCc2cc(=O)n(C)c(=O)n2C)c1	5	9	55*	-10	7	2
O=C(O)C1=C[C@@H](c2ccc3c(c2)Cc2ccccc2-3)C[C@@H](OCc2ccc(CO)cc2)O1	nt	nt	nt	-40	-188	nt
Nc1ncnc2c1ncn2[C@@H]1O[C@H](CO)[C@@H](O)[C@H]1O	-12	-14	3	-7	-10	-15
C[C@@H]1CN([C@H](C)CO)C(=O)c2cc(NS(=O)(=O)c3ccccc3)ccc2O[C@@H](C)CCCCO[C@@H]1CN(C)Cc1ccc(Cl)c(Cl)c1	nt	23	nt	16	102*!	-11
SMILES	MITF TRPM1 inh	LGR2 antag	EBV LMP1 NFkB	EWS-Fli inh	PAX8 reporter	PGC1a acetyl inh
C[C@@H]1CCCCO[C@H](CN(C)Cc2ccc3c(c2)OCO3)[C@@H](C)CN([C@@H](C)CO)C(=O)c2cc(NC(=O)Nc3cccc4ccccc34)ccc2O1	nt	-10	nt	64*	39	-1
COc1ccccc1-c1ccc2c(c1)O[C@H](CN(C)C(=O)c1ccccc1)[C@H](C)CN([C@@H](C)CO)S2(=O)=O	nt	5	nt	-1	-3	-7
C[C@@H]1CCCCO[C@@H](CN(C)C(=O)c2ccccc2)[C@@H](C)CN([C@@H](C)CO)C(=O)c2cc(N(C)C)ccc2O1	nt	7	nt	-4	-19	11
COc1ccc(C(=O)CCC(=O)NCCc2c[nH]c3ccccc23)cc1	4	2	-13	24	14	4
O=C(c1ccc([N+](=O)[O-])o1)N1CCN(Cc2ccccc2)CC1	15	0	-1	10	29	nt
c1csc(CNc2ncnc3ccc(-c4ccoc4)cc23)c1	-7	45	?	-9	-5	50*
COc1ccc(-c2nsc3c(N4CCCCC4C)ncnc23)cc1 (centres undefined)	86*	95*	73*	83*	?	nt
O=C(C[C@@H]1CC[C@H]2[C@@H](COC[C@H](O)CN2Cc2ccc(Oc3ccccc3)cc2)O1)Nc1nccs1	nt	6	nt	11	66*	-9
CN(C)CCCN1c2ccccc2Sc2ccc(Cl)cc21	-16	16	49*!	5	2	-11
CN(c1ccccc1)C1CCCCC1NS(=O)(=O)c1ccc(Cl)cc1 (centres undefined)	-9	-62	-6	16	9	nt
COc1ccc(CN(C)C[C@@H]2OCCCC[C@H](C)Oc3ccc(NC(=O)Nc4ccc(C(F)(F)F)cc4)cc3C(=O)N([C@H](C)CO)C[C@@H]2C)cc1	nt	nt	nt	71*	108*	-27
CC(=NNC(=S)N1CCCCCC1)c1cccc2cccnc12	51	9	52*	-1	13	6
C[N+](C)(C)CCC(=O)N1C/C(=C/c2ccccc2)C(=O)/C(=C\c2ccccc2)C1	3	9	-42	58*	-30	nt
O=C(Nc1cccc2ccccc12)c1ccc([N+](=O)[O-])o1	54	8	-10	34	69*	nt
CC(=O)NC(C)c1ccc(Cl)c(Cl)c1 (centres undefined)	6	12	4	nt	nt	9
COc1ccccc1/C=N/NC(=O)C(=O)Nc1ccccc1OC(F)(F)C(F)F	-7	2	-4	4	40	6
